tim10-1 inh: inhibits growth of tim10-1 mutant yeast; AID 463190; S. cerevisiae tim10-1 ts strain growth, BacTiter-Glo, 24 h; actives 2.2% (n = 330,000); inhibition, % at 20 µM;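 active = inhibition of at least 40%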;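 also: mutant grown at 25 °C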
PfHsp90 yeast 2: inhibits growth of yeast expressing Plasmodium falciparum Hsp90 | S. cerevisiae expressing PfHsp90, BacTiter-Glo ATP, 48 h; yeast lacking PDR1 and PDR3 efflux regulators | inhibition, % at 9.4 µM | actives 0.32% (n = 310,000) | AID 504621;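 active = every replicate shows inhibition above about 80%, whatever the replicate mean, limit read from the data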
Beta2AR agonist: human beta-2 adrenergic receptor agonism by FAP; P07550; Am2.2-beta2AR cells, FAP receptor internalization, flow cytometry; response, % (no concentration beside the values); actives 0.43% (n = 340,000); AID 504454;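 active = response above a set limit, near 3 SD of response in nonfluorescent compounds, cut at about 42% in these data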
Target sequence (P07550 whole entry, looked up): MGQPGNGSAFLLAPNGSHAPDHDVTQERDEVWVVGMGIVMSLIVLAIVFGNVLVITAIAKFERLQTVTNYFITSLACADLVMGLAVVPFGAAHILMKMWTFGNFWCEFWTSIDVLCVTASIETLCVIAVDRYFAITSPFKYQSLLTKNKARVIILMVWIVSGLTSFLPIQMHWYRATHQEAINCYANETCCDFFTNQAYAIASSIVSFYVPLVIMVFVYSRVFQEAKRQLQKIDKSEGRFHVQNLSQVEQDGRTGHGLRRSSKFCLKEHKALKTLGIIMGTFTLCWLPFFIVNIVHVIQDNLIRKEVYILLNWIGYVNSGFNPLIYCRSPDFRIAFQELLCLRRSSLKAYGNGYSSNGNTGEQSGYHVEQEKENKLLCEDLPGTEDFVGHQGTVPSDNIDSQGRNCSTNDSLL
TIM10 inh: growth inhibitors of TIM10 yeast strain; S. cerevisiae TIM10 strain growth, BacTiter-Glo luminescence, 24 h; inhibition, % at 10 µM; actives 1.4% (n = 330,000);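 active = inhibition of 40% or more at the single tested concentration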;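 also: wild-type TIM10 isogenic control strain grown at permissive 25 °C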
tim23-1 inh: growth inhibitors of tim23-1 mutant yeast | inhibition, % at 20 µM | S. cerevisiae tim23-1 growth, BacTiter-Glo luminescence, 24 h | actives 1.3% (n = 330,000);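 active = growth inhibition of the mutant yeast at or above 50%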;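 also: temperature-sensitive mutant grown at 25 °C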
tim10-1 confirm: confirmation of tim10-1 mutant yeast growth inhibitors; AID 463213; shares compounds with tim10-1 inh; inhibition, % at 20 µM; actives 56% (n = 7,400); S. cerevisiae tim10-1 ts strain growth, BacTiter-Glo, 24 h;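 active = inhibition of yeast growth at or above a set limit in either of two repeat tests at 20 µM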;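 also: tim10-1 mutant grown at permissive 25 °C to find synthetic lethal compounds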
Of the large screens only hits and unclear results are named; the others gave an inactive call (follow-up assays come after a bar, where shown). Most compounds without a hit are left out; they make up all but 3.8% or so of the library.

O=C(O)c1cccc(S(=O)(=O)NCC2COc3ccccc3O2)c1 (stereo not given)	none
Cc1nc(NCc2cccnc2)c2c3c(sc2n1)CCCC3	tim10-1 inh 45 | tim10-1 confirm inactive
Cc1cc(NC(=O)c2sccc2C)n(-c2nc3ccccc3[nH]2)n1	tim10-1 inh 49 | tim10-1 confirm inactive
COC(=O)c1ccc(/C=C2\N=C(SC)SC2=O)cc1	none
COc1ccc(C)cc1NC(=O)CN(C)S(=O)(=O)c1ccc2c(c1)CC(C)N2C(C)=O (stereo not given)	none
Clc1cccc(-c2ccc(-c3nc4ccccn4c3NCc3ccccc3)cc2)c1	none
COc1ccc(CNC(=O)C/C(C)=N/NC(=O)c2ccc(OC)cc2OC)cc1	none
Cn1nnnc1SCC(=O)Nc1cc(S(=O)(=O)N2CCCCC2)ccc1Cl	none
FC(F)(F)c1cnc(Sc2nc3nccc(-c4ccc(Cl)cc4)n3n2)c(Cl)c1	tim10-1 inh 41.4 | tim10-1 confirm inactive
Brc1ccc(-c2cn3c(n2)CCc2ccc4cccnc4c2-3)cc1	tim10-1 inh 46 | tim10-1 confirm 32
O=C(NC(NNc1ccc([N+](=O)[O-])cc1)(C(F)(F)F)C(F)(F)F)c1ccccc1Cl	tim10-1 inh 47 (no result: PfHsp90 yeast 2) | tim10-1 confirm inactive
O=C(NCCO)c1cccc(Nc2nc(-c3ccccc3)c3cc(Cl)ccc3n2)c1	tim10-1 inh 45 | tim10-1 confirm inactive
COc1ccc(C=NN=C2c3ccccc3-c3ccccc32)cc1O	none (no result: tim10-1 inh, TIM10 inh, tim23-1 inh)
COc1ccc(-c2ccnc3nc(Sc4ncc(C(F)(F)F)cc4Cl)nn23)cc1	tim10-1 inh 50.5 | tim10-1 confirm inactive
O/N=C/c1cc(Br)ccc1OCc1cccc(F)c1	none
Cc1cccc(/N=C/c2c(O)cc(C)oc2=O)n1	none
O=C(Cc1ccc([N+](=O)[O-])cc1)N1CCCCCC1	none
O=C(O)c1ccc2c(c1)C(=O)N(CCc1c[nH]c3ccccc13)C2=O	tim10-1 inh 98 | tim10-1 confirm inactive
CCN(CC(=O)Nc1c(F)cccc1F)C(=O)c1ccc2c(c1)S(=O)(=O)N=C1CCCCCN12	none
OCCn1c(-c2ccc3c(c2)OCO3)csc1=Nc1ccccc1	tim10-1 inh 48.3 | tim10-1 confirm 32.6
CC(C)C(c1nnnn1Cc1ccco1)N1CCN(c2cccc(Cl)c2)CC1 (stereo not given)	tim10-1 inh 41.1 | tim10-1 confirm inactive
COc1ccc(C2CC(=O)Oc3cc(C)cc(C)c32)cc1 (stereo not given)	none
O=C(Nc1ncc2c(n1)-c1ccccc1CC2)c1ccc(F)cc1	tim10-1 inh 40.5 | tim10-1 confirm inactive
Cc1ccc2c(c1)c1c(n2C)-c2[nH]ncc2CC1	tim10-1 inh 54.9 (no result: PfHsp90 yeast 2) | tim10-1 confirm inactive
Cc1ccnc(NC(=O)c2ccccc2[N+](=O)[O-])c1	none
C=CCOc1ccc2c(OC)c3ccoc3nc2c1OC	none
C=C(C)C1CC=C(C)/C(=N\NC(=O)CNc2cccc3ccccc23)C1 (stereo not given)	none
CC12CCC(C(=O)CC1=O)C2(C)C (stereo not given)	none (no result: tim10-1 inh, TIM10 inh, tim23-1 inh)
Cc1ccc(C2CC2C(=O)NNC(=S)Nc2cccc(Cl)c2)cc1 (stereo not given)	none
Cc1ccccc1C(=O)NC(=S)Nc1ccccc1N1CCCC1	tim10-1 inh 50.6 | tim10-1 confirm 37.2
COC(=O)c1cccc(NC(=O)c2cc3sccc3n2C)c1	tim10-1 inh 43.6 | tim10-1 confirm inactive
Nc1nc(-c2cccnc2)nc2sc3c(c12)CCCC3	tim10-1 inh 52 | tim10-1 confirm 33
Clc1ccc(Cn2c(-c3cccnc3Cl)nc3ccccc32)c(Cl)c1	tim10-1 inh 42.0 | tim10-1 confirm inactive
CCc1ccc(Nc2n[n+](-c3ccccc3)c(/C=C/c3ccccc3)s2)cc1	tim10-1 inh 43 (no result: PfHsp90 yeast 2, Beta2AR agonist) | tim10-1 confirm inactive
Cc1ccc(-n2nnnc2-c2cnn(-c3ccc(F)cc3)c2C(F)(F)F)cc1	tim10-1 inh 41.4 | tim10-1 confirm inactive
CCOC(=O)n1c(=O)n(Cc2ccccc2Cl)c2ccccc21	tim10-1 inh 42.7 | tim10-1 confirm 33.3
Oc1ccc(-c2nnc(SCC3CCCCC3)o2)cc1	tim10-1 inh 44 (no result: PfHsp90 yeast 2) | tim10-1 confirm inactive
CC(CC(=O)Nc1ncc([N+](=O)[O-])s1)c1ccccc1 (stereo not given)	tim10-1 inh 43 (no result: PfHsp90 yeast 2) | tim10-1 confirm 52
O=C(CCl)N=c1sccn1Cc1ccccc1Cl	none
CC(C)[C@H](NS(=O)(=O)c1ccccc1)C(=O)OCC(=O)N1N=C(c2ccc(Cl)cc2)CC1c1ccco1 (stereo not given in full)	tim10-1 inh 41 | tim10-1 confirm inactive
CC1(C)CC2CC(C)(CN2C(=O)C23CCC(C)(C(=O)C2)C3(C)C)C1 (stereo not given)	tim10-1 inh 43 | tim10-1 confirm inactive
Cc1ccc(NC(=O)C2=C(O)CCn3c2nc2ccccc23)cc1	tim10-1 inh 43.4 | tim10-1 confirm inactive
COc1cccc(N2CCN(C(=O)c3cc(-c4ccc(F)cc4)[nH]c3C)CC2)c1	tim10-1 inh 50 | tim10-1 confirm inactive
CCC1(CC(C)C)SC(N)=NC1=O (stereo not given)	none (no result: tim10-1 inh, TIM10 inh, tim23-1 inh)
COc1cccc(CN2CCNC(=O)C2CC(=O)NCCCN2CCCC2=O)c1 (stereo not given)	none
CCC1CCCCN1CCCNC(=O)c1ccc2c(c1)N(Cc1ccc(F)cc1)C(=O)c1ccccc1S2=O (stereo not given)	none
O=C(c1cc(F)c(F)cc1Cl)N1CCN(S(=O)(=O)c2cccs2)CC1	none (no result: PfHsp90 yeast 2)
O=C(Oc1ccc(Cl)c2cccnc12)N1CCOCC1	none
Cc1ccc2c(c1)CCCN2C(=O)c1cc2ccccc2oc1=O	tim10-1 inh 43.2 | tim10-1 confirm 43.8
Cn1c(N)c(C(=O)COC(=O)C2CCC(C(C)(C)C)CC2)c(=O)n(C)c1=O (stereo not given)	tim10-1 inh 42 (no result: PfHsp90 yeast 2) | tim10-1 confirm inactive
O=C(COc1ccccc1Cl)NC(=S)Nc1ccccc1N1CCCC1	tim10-1 inh 51.1 | tim10-1 confirm inactive
O=C(Nc1ncc2c(n1)-c1ccccc1CC2)c1ccccc1	tim10-1 inh 47.3 | tim10-1 confirm inactive
CNC(=S)NCc1ccc2[nH]c(C)cc2c1	none
C[C@@]12C(=O)Nc3ccc(Br)cc3C(=O)N1[C@H]1c3cc(Cl)ccc3OC[C@@H]1[C@@H]2c1ccccc1	none
COc1ccccc1N1CCN(C(=O)C2c3ccccc3Oc3ccccc32)CC1	tim10-1 inh 45 (no result: PfHsp90 yeast 2) | tim10-1 confirm inactive
O=C(C1CCN(S(=O)(=O)c2cccc3nsnc23)CC1)N1CCCCC1	none
CCN(CC)C(=S)SCC(=O)Nc1nc(-c2ccccc2)c(-c2ccccc2)o1	tim10-1 inh 41 | tim10-1 confirm inactive
O=C(NCC1CCCO1)c1cccc(S(=O)(=O)N2CCCCC2)c1 (stereo not given)	none
COc1ccc(/C=C(\C#N)C(=O)Nc2cccc(C)n2)cc1	none
CC(=O)c1ccc(NC(=O)CSc2ccc(-c3ccc(-n4cccn4)cc3)nn2)cc1	none
Cc1ccc(-c2cc(-c3ccccc3Cl)c(C#N)c(N)n2)o1	tim10-1 inh 40.7 | tim10-1 confirm inactive

Screens: PubChem, several laboratories
